An excerpt weighted towards active compounds, which were near 2.9% of everything screened.
PAFAH1B2 FP inh: PAFAH1B2 (human) inhibition; P68402; hit rate 1.2% among 340,000; recombinant PAFAH1B2, FP-rhodamine activity probe, fluorescence polarization; inhibition, % at 3.39 µM;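 active means inhibition above the mean of all tested compounds plus 3 SD, cut at about 24% in these data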;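 further: 0% = enzyme with DMSO and 100% = wells lacking PAFAH1B2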
Target sequence (P68402 whole entry, looked up): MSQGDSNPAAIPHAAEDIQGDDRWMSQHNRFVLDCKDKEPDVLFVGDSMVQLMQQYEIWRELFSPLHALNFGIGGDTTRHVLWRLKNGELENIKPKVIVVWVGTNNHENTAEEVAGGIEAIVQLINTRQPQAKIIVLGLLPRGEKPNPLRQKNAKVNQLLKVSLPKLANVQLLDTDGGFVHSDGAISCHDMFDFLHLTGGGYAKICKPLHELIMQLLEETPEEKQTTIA
EBNA-1 inh: blocks EBNA-1 binding to DNA; EBNA-1 DNA binding, fluorescence polarization; hit rate 0.34% among 300,000; inhibition, % at 14.8 µM; AID 1950; in the data active means inhibition above about 28%
PAFAH2 FP inh: inhibitors of human PAFAH2; Q99487; recombinant PAFAH2, FP-rhodamine activity probe, fluorescence polarization; inhibition, % at 3.39 µM; hit rate 0.99% among 340,000;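 active means inhibition above the mean over all tested compounds plus 3 SD, cut at about 30% in these data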;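 further: inhibitors block probe labeling of enzyme so polarization drops; 0% = enzyme with DMSO and 100% = wells lacking PAFAH2 protein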
ZTA DNA inh: ZTA (EBV) inhibition in EBNA-1 counter-screen; hit rate 0.15% among 320,000; P03206; AID 2234; inhibition, % at 11 µM; ZTA-DNA binding, fluorescence polarization; in the data active means inhibition above about 33%
Target sequence (P03206 whole entry, looked up): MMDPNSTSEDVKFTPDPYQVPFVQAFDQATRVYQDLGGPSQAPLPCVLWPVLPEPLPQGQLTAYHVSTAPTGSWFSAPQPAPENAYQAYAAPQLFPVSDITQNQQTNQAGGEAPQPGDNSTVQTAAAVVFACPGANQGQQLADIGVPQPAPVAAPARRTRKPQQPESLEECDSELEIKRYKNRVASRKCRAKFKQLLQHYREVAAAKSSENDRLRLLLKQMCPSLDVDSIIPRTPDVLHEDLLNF
rCAG binder: r(CAG) repeat RNA binding | inhibition, % at 3 µM | AID 651821 | TO-PRO-1 dye displacement fluorescence | hit rate 1.3% among 370,000;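 active means inhibition above the plate cutoff, the mean of all test compounds on that plate plus 3 SD, cut at about 35% in these data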;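 further: 0% = DMSO alone and 100% = 100 µM mitoxantrone as full dye displacement; higher means more dye released from RNA so lower well fluorescence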
PAFAH1B3 inh: inhibitors of human PAFAH1B3; Q15102; hit rate 0.28% among 340,000; recombinant PAFAH1B3, FP-rhodamine probe, fluorescence polarization; inhibition, % at 3.39 µM;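 active means inhibition above the screen-wide average of all tested compounds plus 3 SD, cut at about 25% in these data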;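 further: 0% = enzyme with DMSO only and 100% = wells lacking PAFAH1B3 protein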
PAFAH2 confirm: confirmation of human PAFAH2 inhibitors; shares compounds with PAFAH2 FP inh; recombinant PAFAH2, FP-rhodamine activity probe, fluorescence polarization; inhibition, % at 3.39 µM; hit rate 65% among 2,300; AID 493030;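 active means mean inhibition over three repeats above a set limit taken from the earlier primary screen, cut at about 30% in these data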;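 further: inhibitor blocks binding of rhodamine activity probe so polarization falls; 0% = enzyme with DMSO and 100% = wells lacking PAFAH2 protein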
* = called active by the depositor; nt = no result given.

SMILES | PAFAH1B2 FP inh | EBNA-1 inh | PAFAH2 FP inh | ZTA DNA inh | rCAG binder | PAFAH1B3 inh | PAFAH2 confirm
O=C(CCC1CCCC1)NNC(=O)COc1ccc(Br)cc1 | 19 | nt | 35* | nt | 3 | 11 | 23
CCOc1ccc(-n2c(SCC(=O)Nc3cccc4ccccc34)nnc2-c2ccco2)cc1 | nt | nt | nt | nt | 6 | nt | nt
O=C(COC(=O)c1ccc(O)cc1)Nc1ccccc1 | -3 | -15 | 92* | -3 | 5 | 8 | 80*
N#CC1(NC(=O)COC(=O)c2cccc(-n3cnnn3)c2)CCCCC1 | 7 | 6 | 73* | 9 | 1 | 5 | 72*
COc1cccc(NC(=O)COC(=O)c2ccccc2C(=O)N2CCN(c3ccccc3)CC2)c1 | 2 | 4 | 54* | 3 | -8 | -7 | 54*
NC(=O)Nc1ccc(C(=O)OCC(=O)Nc2cccc(S(=O)(=O)NC3=NCCCCC3)c2)cc1 | 3 | -11 | 61* | -21 | 10 | 8 | 65*
CCOC(=O)C1C(=O)N(C(=O)c2ccc(OC)cc2)CC1c1ccccc1 (stereo not drawn) | 1 | 5 | 95* | -2 | -4 | 11 | 75*
CC(C)CCNC(=O)COC(=O)c1cc(Br)c(Br)s1 | -1 | -4 | 32* | -14 | -3 | 7 | 17
O=C(COC(=O)c1ccc2c(c1)OCO2)Nc1ccccc1Cl | 6 | nt | 58* | 11 | 1 | 5 | 44*
COC(=O)[C@@]12CCCCC3=C1N(CCC3)C(=O)[C@H]2CC(=O)NCCc1ccccc1OC | nt | nt | nt | nt | 0 | nt | nt
Cc1cc(NC(=O)CCN2C(=O)/C(=C/c3ccccc3F)SC2=S)no1 | nt | -5 | nt | 1 | 3 | nt | nt
O=C(COc1ccc2c(c1)oc(=O)c1ccccc12)N[C@@H](Cc1ccccc1)C(=O)O | 6 | 11 | 4 | 9 | 34 | -1 | nt
COc1ccccc1/C=C/C(=O)OCC(=O)Nc1ccc2c(c1)OCO2 | 0 | nt | 79* | nt | 2 | 7 | 85*
Cc1ccc(C(=O)OCC(=O)Nc2ccccc2C(F)(F)F)cc1S(=O)(=O)N1CCOCC1 | 3 | 1 | 63* | -22 | 2 | 1 | 57*
CC(C)CNC(=O)OCc1cn(Cc2ccccc2)nn1 | nt | nt | nt | nt | 1 | nt | nt
COC(=O)c1cc(NC(=O)CSC2=NCCS2)cc(C(=O)OC)c1 | 1 | 0 | 5 | 12 | 3 | 7 | nt
COc1ccccc1NS(=O)(=O)c1ccc(NC(=O)c2ccncc2)cc1 | 3 | 7 | 7 | 14 | 3 | 3 | nt
Cc1ccsc1C(=O)OCC(=O)Nc1cccc(S(=O)(=O)NC2=NCCCCC2)c1 | 5 | -4 | 46* | 6 | 0 | 4 | 33*
O=C(O)/C=C/C(=O)NCCNc1ncc(C(F)(F)F)cc1Cl | 6 | -1 | 54* | 4 | 2 | 2 | 38*
Cc1cccc(NC(=O)CN2C(=O)CCSc3ccccc32)c1C | nt | nt | nt | nt | 3 | nt | nt
CCN(c1ccccc1)S(=O)(=O)c1ccc(Cl)c(NC(=O)COC(=O)C2CC2C)c1 (stereo not drawn) | -2 | -13 | 79* | -9 | -8 | 7 | 76*
O=C(CS(=O)(=O)c1ccccc1)Nc1ccccn1 | 7 | -6 | 6 | 0 | 1 | 7 | nt
CCOc1ccc(C(=O)OCC(=O)NCc2ccco2)cc1OCC | 8 | 6 | 74* | -6 | 6 | 4 | 46*
COC(=O)[C@]12C[C@H](CC(=O)N3CCSCC3)C(=O)N(CCC3=CCCCC3)C1=C[C@H](C(C)C)O[C@@H]2C1CC1 | nt | nt | nt | nt | 1 | nt | nt
COc1ccc(C(=O)OCC(=O)NCC2CCCCC2)c(OC)c1 | 2 | nt | 66* | nt | -5 | 0 | 57*
SMILES | PAFAH1B2 FP inh | EBNA-1 inh | PAFAH2 FP inh | ZTA DNA inh | rCAG binder | PAFAH1B3 inh | PAFAH2 confirm
COc1cc2cccc(OC)c(=O)c2c(O)c1OC | 3 | -3 | 11 | -3 | -4 | 7 | nt
COc1ccc(/C=C/C(=O)OCC(=O)N2CCCCCC2)cc1OC | 6 | nt | 33* | nt | -2 | 3 | 15
CC1C(O)=C(c2ccccc2)P(=O)(Cc2ccccc2)C1C (stereo not drawn) | nt | nt | nt | nt | 2 | nt | nt
CCn1cnc2cc(NCc3ccc(OC)cc3)ccc21 | 8 | -3 | -4 | -7 | -3 | 6 | nt
COc1ccc(NC(=O)Nc2sc(NS(=O)(=O)c3ccccc3)nc2C)cc1 | 1 | 16 | 0 | 25 | 24 | 15 | nt
CCS(=O)(=O)c1ccc(O)c(NC(=O)/C=C/c2ccccc2)c1 | 4 | 2 | 75* | -8 | 5 | 8 | 73*
COc1cc(/C=C/C(=O)OCC(=O)NCc2cccs2)ccc1OCC#N | 1 | -2 | 53* | -5 | -3 | -2 | 52*
COc1ccc(NC(=O)COC(=O)c2cccc(S(=O)(=O)N(C)C)c2)cc1 | 8 | nt | 41* | nt | -2 | 6 | 25
Cc1ccc(S(=O)(=O)N2CCOCC2)cc1NC(=O)COC(=O)c1ccco1 | nt | nt | nt | nt | 3 | nt | nt
COc1cc(-c2oc3cc(O)cc(O)c3c(=O)c2O[C@@H]2O[C@H](COC3O[C@@H](C)[C@H](O)[C@@H](O)[C@H]3O)[C@@H](O)[C@H](O)[C@H]2O)ccc1O (stereo partly drawn) | 4 | nt | -8 | nt | 0 | 6 | nt
CC1(C(=O)Nc2cccc(NS(C)(=O)=O)c2)CCN1Cc1ccccc1OC(F)F (stereo not drawn) | nt | nt | nt | nt | 2 | nt | nt
O=C(COC(=O)C1CC2CCCC(C1)C2=O)Nc1cccc(F)c1 (stereo not drawn) | 7 | nt | 68* | 9 | 4 | 4 | 69*
COc1ccc(Br)c(C(=O)OCC(=O)NC2CCCCCCC2)c1 | nt | nt | nt | nt | 0 | nt | nt
CCOC(=O)C1C(=O)N(C(=O)c2cncc(Br)c2)CC1c1ccccc1 (stereo not drawn) | 4 | 2 | 13 | -9 | 0 | 3 | nt
Clc1ccc(OCCn2ccnc2)c(Cl)c1 | -7 | 12 | 10 | -5 | 0 | 1 | nt
COCCN(C(=S)Nc1c(C)cccc1C)C(C)c1cccs1 (stereo not drawn) | 1 | 5 | 51* | 6 | -2 | -2 | 39*
COc1ccccc1-n1nnnc1SCC(=O)N1CCCC1=O | 3 | -9 | 51* | -10 | -2 | -3 | 42*
COc1ccccc1NS(=O)(=O)c1ccc(O)c(C(=O)OCC(=O)c2ccc(Cl)cc2Cl)c1 | 13 | 6 | 38* | -2 | 17 | 4 | 23
O=C(COC(=O)c1ccccc1C(=O)N1CCN(c2ccc(F)cc2)CC1)NCc1ccccc1 | 4 | -5 | 20 | -6 | -9 | 12 | nt
CCOC(=O)[C@]12CCCC=C1N(Cc1cccc3ccccc13)C(=O)[C@H](CC(=O)NCc1cccs1)C2 | nt | nt | nt | nt | 7 | nt | nt
Cc1ccc(C2C(C#N)=C(N)Oc3n[nH]c(-c4cccnc4)c32)o1 (stereo not drawn) | 2 | -12 | -1 | -6 | 1 | 11 | nt
Cc1ccc(C(=O)OCC(=O)Nc2ccc3c(c2)OCO3)o1 | 4 | -8 | 62* | -26 | -1 | 8 | 60*
Nc1cc(C(=O)OCC(=O)NCCC2=CCCCC2)ccc1Cl | 3 | nt | 52* | nt | 2 | -5 | 38*
Cc1ccc(C(=O)Nc2c3c(nn2C(C)(C)C)CS(=O)(=O)C3)cc1C | -1 | -6 | 2 | -2 | 7 | 3 | nt
CC(C)CN1C(=O)C[C@]2(C(=O)N(C)c3ccc(NC(=O)c4cc(F)ccc4F)cc32)C1c1ccccc1 (stereo partly drawn) | nt | nt | nt | nt | 0 | nt | nt

Source: PubChem (The Scripps Research Institute Molecular Screening Center)
